KB-3-1 cytotox – KB-3-1 parental cell cytotoxicity; Potency, µM (highest dose often 46.1 µM), hits mostly cytotoxic; AID 1347075; 1.4% of 400,000 active; KB-3-1 viability, CellTiter-Glo ATP luminescence, 72 h; further: nearly all actives have a fitted effect of over 60% in size
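72 h, 37 °C compound treatment of KB-3-1 parental cells; CellTiter-Glo added, 10 min, luminescence read. Data corrected against DMSO-only plates and normalized before curve fitting.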
KB-V1 cytotox – kills drug-selected multidrug resistant KB-V1 cells; KB-V1 MDR cells viability, CellTiter-Glo, 72 h; Potency, µM (series often up to 46.1 µM), hits mostly cytotoxic; 3.4% of 400,000 active; further: nearly all actives have a fitted effect of over 60% in size
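KB-V1, DMEM (no phenol red) + 10% FBS; cpd pin-transferred, titration series; 72 h, 37 degrees C; CellTiter-Glo, luminescence. Data normalized, curve-fit.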
TDP1 cell CPT – DT40-hTDP1 cell growth loss with CPT. Potency, µM (highest dose often 46.2 µM), for inactives: at the top dose activity change, negative = growth inhibition, usual class: inhibitors. chicken DT40 Tdp1-/-;hTDP1 cells + 20 nM CPT, ATP luminescence, 48 h. 12% of 420,000 active; further: nearly all actives have a fitted effect of over 55% in size
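Chicken DT40 Tdp1-/- cells stably complemented with human TDP1 were seeded at 400 cells/well in medium containing 20 nM camptothecin, exposed to pin-transferred compounds, and grown at 37 °C for at least 48 hr. Viability was read as ATP luminescence.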
HT1080 IDH1KD tx – HT-1080 IDH1 knockdown cell toxicity (counter line). HT-1080 IDH1 knockdown viability, ATP luminescence, 48 h. Potency, µM (highest dose often 46.1 µM), for inactives: at the top dose activity, negative = toxicity, actives largely listed as cytotoxic. 2% of 360,000 active;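 further: 0% = DMSO wells and -100% = cell-free medium wells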
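HT-1080-IDH1KD cells (IDH1 knocked down), 750/well in RPMI with 5% FBS, treated with compound 48 h at 37 degrees C. Viability by CellTiter-Glo luminescence, normalised to DMSO and no-cell wells; concentration-response curves classed.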
TDP1 cell noCPT – qHTS for Inhibitors of human tyrosyl-DNA phosphodiesterase 1 (TDP1): qHTS in cells in absence of CPT | DT40 Tdp1-/- hTDP1 cells, no CPT, ATP luminescence, 48 h | AID 686978, 2013 | 15% of 420,000 active | Potency, µM (series often up to 46.2 µM), inactives show top-dose activity change, negative = growth inhibition, hits mostly inhibitors; further: nearly all actives have a fitted effect of over 55% in size
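A cellular qHTS used chicken DT40 cells lacking endogenous Tdp1 but carrying stably transfected human TDP1. Compounds were applied without camptothecin, and cell growth kinetics were judged by ATP-dependent luminescence after ≥48 hr.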
HT1080-NT tox – kills 2HG-producing HT-1080-NT fibrosarcoma cells; HT-1080-NT fibrosarcoma viability, CellTiter-Glo ATP luminescence, 48 h; Potency, µM (series often up to 46.1 µM), for the others: at the highest dose activity, negative = less viability, most hits filed as cytotoxic; 1.6% of 360,000 active; AID 686970;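 further: NT is the 2HG producing partner of a matched IDH1 knockdown line; 0% = DMSO-treated cells and -100% = media-only wells without cells; nearly all actives have a fitted effect of over 55% in size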
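Toxicity toward the 2HG-producing NT line was scored as %Activity, normalised to DMSO and no-cell wells, from CellTiter-Glo luminescence after 48 hours' treatment.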
Starred values were filed as active, the others as inactive; [ ] = remark or other dose. In the library only some 19% were active in any assay of this set; here they are far more common. The call rests on the fitted dose curve; in most records, active means well fitted curve in the direction sought with a large enough effect; inconclusive means small, poorly fitted or top-dose-only effect, or another doubt; inactive means no such curve, though single readings can be large; an effect the other way counts as inactive or inconclusive. Unless noted, on the % scale 0 is the no-effect control and ±100 the full control effect; potency means the concentration at half of the fitted maximal effect.

`CN(C)S(=O)(=O)c1cccc(NC(=O)c2ccc(OC(F)(F)F)cc2)c1` gave KB-3-1 cytotox inconclusive, KB-V1 cytotox 2.59µM*, TDP1 cell CPT inconclusive, HT1080 IDH1KD tx 3.4%, TDP1 cell noCPT inconclusive and HT1080-NT tox 8.6%.
O=[N+]([O-])c1cccc(-c2ccc(/C=N/Nc3nc(N4CCCCC4)nc(N4CCCCC4)n3)o2)c1 was read as KB-3-1 cytotox inconclusive, KB-V1 cytotox inconclusive, TDP1 cell CPT inconclusive, HT1080 IDH1KD tx -0.6%, TDP1 cell noCPT inconclusive and HT1080-NT tox 0.9%.
`CCOC(=O)c1ccc(N=c2sc(C(=O)OC)cc(=O)n2Cc2ccc3c(c2)OCO3)cc1` gave KB-3-1 cytotox inactive, KB-V1 cytotox inactive, TDP1 cell CPT 6.51µM*, HT1080 IDH1KD tx -12.5%, TDP1 cell noCPT 6.51µM* and HT1080-NT tox -18.3%.
For CCOc1ccc(NC(=O)CCC(=O)c2ccc(OC)cc2)cc1 the results were KB-3-1 cytotox inactive, KB-V1 cytotox inactive, TDP1 cell CPT -4.2%, HT1080 IDH1KD tx -2.2%, TDP1 cell noCPT -2.1% and HT1080-NT tox 2.3%.
For COc1ccccc1CSc1nc2n(n1)C(c1ccccc1)C(C(=O)Nc1ccc(C)cc1)=C(C)N2 (configuration not stated) the results were KB-3-1 cytotox inactive, KB-V1 cytotox inactive, TDP1 cell CPT 16.4µM* and TDP1 cell noCPT 23.1µM*.
For COc1ccccc1NC(=O)CCc1nc(-c2cccs2)no1 the results were KB-3-1 cytotox inactive, KB-V1 cytotox inactive, TDP1 cell CPT -2.3%, HT1080 IDH1KD tx 17.5%, TDP1 cell noCPT -17.3% and HT1080-NT tox 7.0%.
For COc1ccc(CCNC(=O)c2nnn(CC(=O)Nc3ccc(C)cc3C)c2N)cc1OC the results were KB-3-1 cytotox inconclusive, KB-V1 cytotox inactive, TDP1 cell CPT -2.9%, HT1080 IDH1KD tx inconclusive, TDP1 cell noCPT 16.5% and HT1080-NT tox inconclusive.
`Cc1cccc(Nc2nnc(SCC(=O)N(C)C3CCS(=O)(=O)C3)s2)c1C` (configuration not stated) gave KB-3-1 cytotox inactive, KB-V1 cytotox inactive, TDP1 cell CPT -19.5%, HT1080 IDH1KD tx 8.0%, TDP1 cell noCPT inconclusive and HT1080-NT tox 8.9%.
Screening Cn1c(N2CCOCC2)nc2c1c(=O)n(Cc1ccc(Cl)cc1)c(=O)n2C returned KB-3-1 cytotox inactive, KB-V1 cytotox 23.1µM*, TDP1 cell CPT inconclusive, HT1080 IDH1KD tx 3.3%, TDP1 cell noCPT inconclusive and HT1080-NT tox 4.2%.
CC1CCN(c2ccc3c(c2)S(=O)(=O)c2cccc(C(=O)NC[C@@H]4CCCO4)c2C3=O)CC1 was read as KB-3-1 cytotox inactive, KB-V1 cytotox inactive, TDP1 cell CPT 13µM*, HT1080 IDH1KD tx -9.4%, TDP1 cell noCPT inconclusive and HT1080-NT tox -16.0%.
Screening COc1ccc(-c2noc(CCC(=O)NCCc3ccccc3)n2)cc1OC returned KB-3-1 cytotox inactive, KB-V1 cytotox inactive, TDP1 cell CPT -21.3%, HT1080 IDH1KD tx 3.6%, TDP1 cell noCPT -9.7% and HT1080-NT tox -0.5%.
For Cc1c(C(=O)NCCC#N)sc(=O)n1Cc1ccc(F)cc1 the results were KB-3-1 cytotox inactive, KB-V1 cytotox inactive, TDP1 cell CPT -24.1%, HT1080 IDH1KD tx 23.9%, TDP1 cell noCPT -17.4% and HT1080-NT tox 7.3%.
`COc1ccc(CN(CC2CCCO2)C(=O)CN2C(=O)C(C)Oc3ccc(C)cc32)cc1OC` (configuration not stated) gave KB-3-1 cytotox inactive, KB-V1 cytotox inconclusive, TDP1 cell CPT inconclusive, HT1080 IDH1KD tx -5.3%, TDP1 cell noCPT 18.4µM* and HT1080-NT tox -1.6%.
Screening COc1ccc(Cc2c(-c3cccc(Cl)c3)nc3ccc(Cl)cn23)c(C)c1 returned KB-3-1 cytotox inactive, KB-V1 cytotox inactive, TDP1 cell CPT 25.9µM*, HT1080 IDH1KD tx -25.4%, TDP1 cell noCPT inconclusive and HT1080-NT tox -28.2%.
`O=c1[nH]c(=O)n([C@H]2C[C@H](O)[C@@H](CO)O2)cc1/C=C/Br` gave TDP1 cell CPT -16.7% and TDP1 cell noCPT -16.9%.
For Cc1cc(=O)oc2ccc(OCC(=O)N3CCC(C)CC3)cc12 the results were KB-3-1 cytotox inactive, KB-V1 cytotox inconclusive, TDP1 cell CPT inconclusive, HT1080 IDH1KD tx -3.7%[9.24 µM], TDP1 cell noCPT 25.9µM* and HT1080-NT tox -4.9%.
`CN(c1ccc([N+](=O)[O-])cc1/C=N/NC(=O)COc1ccccc1)C1CCCCC1` gave KB-3-1 cytotox inactive, KB-V1 cytotox inactive, TDP1 cell CPT inconclusive, HT1080 IDH1KD tx -12.3%, TDP1 cell noCPT 16.4µM* and HT1080-NT tox -10.5%.
Screening CCc1ccc(NC(=O)CCn2c(-c3ccc(OC)cc3)cc(C(C)=O)c2C)cc1 returned KB-3-1 cytotox inactive, KB-V1 cytotox inactive, TDP1 cell CPT 16.4µM* and TDP1 cell noCPT 16.4µM*.
For COc1ccccc1C(=O)N1CCN(C(=O)c2oc3c(C)c(C)ccc3c2C)CC1 the results were KB-3-1 cytotox inconclusive, KB-V1 cytotox inactive, TDP1 cell CPT inconclusive, HT1080 IDH1KD tx -2.6%, TDP1 cell noCPT 16.4µM* and HT1080-NT tox -8.0%.
CCOC(=O)C1(C)CCCN1C(=O)c1cccc2ccccc12 (configuration not stated) was read as KB-3-1 cytotox inactive, KB-V1 cytotox inactive, TDP1 cell CPT 11.6µM*, HT1080 IDH1KD tx 7.7%, TDP1 cell noCPT 18.4µM* and HT1080-NT tox 7.6%.
For CCOC(=O)C1CCN(c2c(NC3CCCc4ccccc43)c(=O)c2=O)CC1 (configuration not stated) the results were KB-3-1 cytotox inactive, KB-V1 cytotox inactive, TDP1 cell CPT -15.6%, HT1080 IDH1KD tx 4.8%, TDP1 cell noCPT -21.4% and HT1080-NT tox 0.7%.
For C[C@@H]1CN([C@H](C)CO)C(=O)c2c(c3ccccc3n2C)-c2ccccc2CO[C@H]1CN(C)Cc1cccc(C(=O)O)c1 the results were KB-3-1 cytotox inactive, KB-V1 cytotox inactive, TDP1 cell CPT -19.5%, HT1080 IDH1KD tx -4.4%, TDP1 cell noCPT -15.7% and HT1080-NT tox -11.0%.
Screening COc1ccc(Cc2noc(-c3ccc([N+](=O)[O-])cc3)n2)cc1OC returned KB-3-1 cytotox inconclusive, KB-V1 cytotox inconclusive, TDP1 cell CPT 25.9µM*, HT1080 IDH1KD tx -12.7%, TDP1 cell noCPT inconclusive and HT1080-NT tox -1.4%.

Assay outcomes deposited in PubChem BioAssay by National Center for Advancing Translational Sciences (NCATS).
